# This is a sample that favours compounds with a hit; in the whole collection about 1.3% have one here.
# Giardia killer = Giardia lamblia killing; Giardia lamblia trophozoite viability; activity change, % at 7.66 µM, hits read low; 340,000 tested, 0.15% active; AID 540267; in the data active means activity change below about -80%; inconclusive means between about -30% and that limit;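 further: parasites exposed to compound for two days anaerobically before the ATP read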
#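 Compounds were tested on trophozoites seeded at 100 cells/well and held 48 hrs at 37 deg C anaerobically. An ATP-based luminescent kit measured the remaining live cells.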
# KAT2A inh = inhibitors of human GCN5L2 histone acetyltransferase; Q92830; GCN5L2 HAT assay, ThioGlo1 CoA-SH fluorescence; Potency, µM (highest dose often 58.9 µM), most hits filed as inhibitors; 390,000 tested, 0.21% active; AID 504327
#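 ThioGlo1-coupled HAT assay: 20nM GCN5L2, 70uM acetyl-CoA, 75uM H3(1-25) peptide, pH 7.5. Fluorescence read at 340/540nm at start and after 20 min at room temperature.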
# TrxR1 substrate = substrates of rat thioredoxin reductase 1; 390,000 tested, 0.01% active; O89049; Potency, µM (top dose mostly 114 µM); purified TrxR1 substrate turnover, NADPH consumption readout; further: nearly all actives have a fitted effect of over 50% in size
#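 Rat TrxR1, dispensed at 90 nM, was prereduced with 400 uM NADPH (final) for 5 min at ~22 deg C, then incubated with compound 15 min before 400 uM selenite. A first-read NADPH fluorescence drop versus no-compound background flagged substrates.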
# Pin1 inh = human Pin1 inhibition; Pin1 FP peptide displacement, HiFluor488, 10 min; Q13526; 390,000 tested, 0.009% active; Potency, µM (titrated, usually from 115 µM), actives largely listed as inhibitors; AID 504891; active means well fitted inhibition curve with a large enough effect in the polarisation, with a control signal flat, not every such curve was filed as active; inconclusive means small, poorly fitted or top-dose-only effect, or effect the other way, or a change in a side signal; inactive means no such curve, though single readings can be large or run the other way; the % refers to the polarisation
# Target sequence (Q13526 whole entry, looked up): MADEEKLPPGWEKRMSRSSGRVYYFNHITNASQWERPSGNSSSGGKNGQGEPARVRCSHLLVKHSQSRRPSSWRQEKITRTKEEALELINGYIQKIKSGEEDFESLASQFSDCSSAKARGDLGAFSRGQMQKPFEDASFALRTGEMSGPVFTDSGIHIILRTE
# TrxR1 inh = blocks rat thioredoxin reductase 1 | O89049 | recombinant rTrxR1, NADPH fluorescence consumption, selenite substrate | Potency, µM (series often up to 114 µM), most hits filed as inhibitors | 390,000 tested, 1% active | AID 588453; further: nearly all actives have a fitted effect of over 65% in size
#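 Rat TrxR1 (90 nM in the dispensed reagent) was pre-reduced with 400 uM NADPH for 5 min at room temperature, then incubated with compound for 15 min. After 400 uM selenite was added, NADPH fluorescence (Ex 340/Em 450 nm) was followed for 8 min.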
# GALK inhibitor = blocks human galactokinase activity; Potency, µM (highest dose often 57.5 µM), hits mostly inhibitors; Purified GALK, Kinase-Glo residual ATP luminescence; 270,000 tested, 0.007% active
#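 Quantitative HTS: GALK 5 nM, ATP 35 uM, galactose 100 uM, 1 h room temperature, then luciferase-based ATP detection.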
# Numbers stand for hits; n = inactive; u = inconclusive; x = not tested or not shown; [ ] = another dose, or the depositor's remark. Unless noted, the call rests on the fitted dose curve; in most records, active means well fitted curve in the direction sought with a large enough effect; inconclusive means small, poorly fitted or top-dose-only effect, or another doubt; inactive means no such curve, though single readings can be large; an effect the other way counts as inactive or inconclusive.
SMILES,Giardia killer,KAT2A inh,TrxR1 substrate,Pin1 inh,TrxR1 inh,GALK inhibitor
Cn1cnc([N+](=O)[O-])c1Oc1ccccc1,n,n,n,n,45µM,n
O=C(CCS(=O)(=O)c1nc(-c2cccs2)cc(C(F)(F)F)n1)Nc1cc(Br)ccc1O,n,n,n,n,14µM,x
CC(C)C1Nc2ccc(C(=O)O)cc2C2C=CCC21 (stereo not given),n,n,n,u,u,n
O=C1Nc2ccccc2C1Cc1ccccc1 (stereo not given),n,n,n,n,n[2.29 µM],n
COC(=O)CCC/C=C1/SCC(NC(=O)c2ccccc2)C1NC(C)=O (stereo not given),n,n,n,n,n,n
O=Cc1ccc(Sc2nnc(-c3ccccc3)o2)c([N+](=O)[O-])c1,n,n,n,n,5µM,n
C[n+]1ccc(C(c2c[nH]c3ccccc23)c2cc[n+](C)c3ccccc23)c2ccccc21,x,x,n,x,n,x
Cc1ccc(C(=O)N/C(=C\c2ccc(-c3ccccc3[N+](=O)[O-])o2)C(=O)NCCCN(C)C)cc1,n,n,n,u,u,x
CCOC(=O)N1CCN(/[N+]([O-])=N/OCOC)CC1,x,x,n,x,n,x
CC(C)c1onc(-c2c(Cl)cccc2Cl)c1COc1ccc(/C=C/c2cccc(C(=O)O)c2)c(Cl)c1,x,13µM,x,x,x,x
COc1ccc(N2CCN(c3ncnc4c3cnn4-c3ccc(F)cc3)CC2)cc1,x,n,n,n,n,x
Cc1nccn1CCOc1ccccc1Cl,n,n,n,n,n,n
CCN(CC(=O)Nc1cc(Cl)ccc1C)C(=O)C1COc2ccccc2O1 (stereo not given),n,n,n,n,50µM,x
O=C1Cc2cc(S(=O)(=O)N3CCN(c4ccc(Cl)cc4)CC3)ccc2N1,x,x,x,n,x,x
COc1cc2c(cc1NC(=O)CSc1nnc(Cc3cccs3)n1Cc1ccco1)oc1ccccc12,n,n,n,n,14µM,n
CC(C)CC(=O)/C=C/n1c(=S)oc2ccccc21,n,n,n,n,6.3µM,n
Cc1ccc(CN2CCCn3nc(C(=O)NCCc4ccc(Cl)cc4)cc3C2=O)cc1,x,n,n,n,n,x
COc1c(Cl)cc(C(=O)NCc2ccco2)cc1Cl,n,n,n,n,n,n
CC(C)(C)NS(=O)(=O)c1ccc(CCC(=O)NCc2ccco2)cc1,n,n,n,n,u,n
Cc1ccc(SC(CC(=O)c2ccc(F)cc2)C(=O)O)cc1 (stereo not given),n,n,n,u,u,n
O=C(/C=C/c1ccccc1Cl)c1cccnc1,n,n,n,n,7.1µM,n
CCN(Cc1ccncc1)Cc1c(O)ccc2ccccc12,n,n,n,n,5.01µM,n
CCCCC1=CC2=C(c3ccco3)C(=O)C(C)(OC(=O)c3ccc(OC)cc3)C(=O)C2=CN1CCCOC(C)C (stereo not given),n,n,n,u,n,n
Cc1c(NC(=O)c2ccc([N+](=O)[O-])o2)cccc1-c1nc2ncccc2o1,-92,n,n,n,n,n
Cc1nc(SCC(=O)NCc2ccco2)c2c3c(sc2n1)CCCC3,n,n,n,n,u,n
SMILES,Giardia killer,KAT2A inh,TrxR1 substrate,Pin1 inh,TrxR1 inh,GALK inhibitor
COC(=O)/C(=C\c1ccc([N+](=O)[O-])o1)NC(=O)c1ccccc1,u,n,n,n,32µM,n
CC1(C)SC(C)(C)N(C=O)C1C(=O)O (stereo not given),n,x,n,n,n,x
COc1ccc(N2C(=O)CC(Sc3nnc(-c4ccccc4)o3)C2=O)cc1 (stereo not given),n,n,n,n,40µM,n
O=C1Oc2ccccc2C(=O)C1C(CC(O)c1ccc(-c2ccc(Br)cc2)cc1)c1ccccc1 (stereo not given),x,22µM,x,x,x,x
Cc1ccccc1CS(=O)(=O)Cc1ccc(C(=O)NCc2ccccn2)o1,n,n,n,x,50µM,n
Cn1c2cc(Br)sc2c2cnn(Cc3ccccc3F)c(=O)c21,x,x,x,n,x,x
CS(=O)(=O)c1ccccc1NC(=O)COc1ccccc1C(=O)Nc1ccccc1,x,x,n,x,n,x
CCOc1ccc(N/C(=C(/C(Cl)=C(Cl)Cl)[N+](=O)[O-])n2cncn2)cc1,x,n,x,x,x,n
Cc1ccccc1CN1CCNC(=O)C1CC(=O)O (stereo not given),n,n,n,n,71µM,n
CN(C)CCCNC(=O)/C(=C/c1ccc(-c2ccc([N+](=O)[O-])cc2)o1)NC(=O)c1ccccc1,n,n,n,n,n,n

# Assay outcomes from PubChem BioAssay.
